Values joined by “and” are separate entries in the source; they are usually repeats but may differ in a detail not shown here. Equal entries are not always repeated. The source holds several records for some structures; these can differ, active in one and inactive in another. Active and inactive are the calls of the source. Rule for the calls: active = hit-call score of the fitted dose curve at least 0.9, where 1 is the maximum; inactive = score below 0.9.
Read-out: Nuclear factor erythroid 2-related factor 2 (Homo sapiens) (UniProt Q16236)
Test: LTEA_HepaRG_NFE2L2: Life Technologies and Expression Analysis (LTEA) Assay for Nuclear factor erythroid 2-related factor 2 (NFE2L2) Transcription Factor using HepaRG (AID 2283527);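 for outcome: TaqMan qRT-PCR transcript level normalised to ACTB GAPDH and POLR2A housekeeping genes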
Settings: mRNA level, 48 h; actives raise or lower the signal
Procedure: LTEA_HepaRG is a cell based, multiplexed-readout assay that uses HepaRG, a human liver cell line, with measurements taken at 48 hours after chemical dosing on a 96-well plate.LTEA_HepaRG_NFE2L2 is one of 102 assay component(s) measured in the LTEA HepaRG cell culture assay. It is a marker of Inflammation/injury.Data from the assay component LTEA_HepaRG_NFE2L2 was analyzed into 1 endpoint. This assay endpoint, LTEA_HepaRG_NFE2L2, was analyzed with bidirectional fitting relative to DMSO as the negative control and baseline of activity. Using a type of inducible reporter, measures of mRNA induction for gain or loss-of-signal activity can be used to understand regulation of transcription factor activity. To generalize the intended target to other relatable targets, this assay endpoint is annotated to the dna binding intended target family, where the subfamily is basic leucine zipper.
A total of 1060 chemcials from the ToxCast library were tested in eight-point concentration-response experiments. Cell culture and cytotoxicity assays were conducted at Thermo Fisher Scientific's Custom Services facility (Madison, WI). A single lot of human HepaRG cells (Thermo Fisher Scientific, Frederick, MD) was used for the cell culture experiments. 96-well format collagen type I coated plates of human HepaRG cells were prepared using established methods. Briefly, cryopreserved HepaRG cells were thawed, plated at a density of approximately 100,000 cells/well in HepaRG Thaw, Plate, and General Purpose media (HPRG770, Thermo Fisher Scientific), and incubated for 48 hours. 0.5% DMSO was selected as vehicle control to balance the requisite need of DMSO in HepaRG cultures to maintain differentiation (for example, baseline metabolism, proportions of hepatocytes vs. cholangiocytes), while enabling further hepatic receptor pathway activation (for example, PXR and CAR) in response to chemical exposure. 48 hours after plating, the culture medium was replaced with HepaRG Serum-Free Incudtion Media. Cells were exposed to each test chemical in duplicate and maintained in CO2 incubators for another 48 hours. Chemical plates were thawed to room temperature and 200x concentrations of treatment groups were prepared. 8-point conentration-reponse curves were made with the highest exposure at 100 uM, followed by half-log dilutions, all in 0.5% DMSO. Each test plate contained variouse controls, induction positive controls (1mM phenobarbital), cytotoxicity positive controls ([…] aflatoxin B1), vehicle controls (0.5% DMSO), and total lysis controls (0.5% DMSO). Cell morphology images were taken using an Essen IncuCyte FLR automated microscope, with six 96-well plates imaged in about 24 minutes. Images were captured and exported and JPEG files. Spent culture media was transfered to black-well plates for the LDH assay, and remaining media was sorted at -80 C for later use. Cells were treated with RLT buffer and frozen until shipped for gene expression analysis. Total RNA was isolated from the cell suspension in 75 uL of Buffer RLT (Qiagen, Germantown, MD 20874) by Quintiles/Expression Analysis (Durham, NC) using a custom isolation procedure. Total RNA from each plate well was transferred to a preamplification plate. Fluidigm's 96.96 Dynamic ArrayTM (Fluidigm, Amsterdam, the Netherlands) technology was used for gene expression analyses by quantitative reverse transcription polymerase chain reaction (qRT-PCR, performed by Quintiles/Expression Analysis, Durham, NC)89. Standard TaqManTM Assays (Applied Biosystems/ThermoFisher Scientific, Foster City, CA) were used to assess the expression of 93 genes selected based on their selectivity and sensitivity to important hepatic receptors known to be modulated by environmental chemicals; importance in human hepatocyte functionality; and hepatotoxicity. […]

Chain of Nuclear factor erythroid 2-related factor 2 (Homo sapiens) (Q16236 whole entry, looked up): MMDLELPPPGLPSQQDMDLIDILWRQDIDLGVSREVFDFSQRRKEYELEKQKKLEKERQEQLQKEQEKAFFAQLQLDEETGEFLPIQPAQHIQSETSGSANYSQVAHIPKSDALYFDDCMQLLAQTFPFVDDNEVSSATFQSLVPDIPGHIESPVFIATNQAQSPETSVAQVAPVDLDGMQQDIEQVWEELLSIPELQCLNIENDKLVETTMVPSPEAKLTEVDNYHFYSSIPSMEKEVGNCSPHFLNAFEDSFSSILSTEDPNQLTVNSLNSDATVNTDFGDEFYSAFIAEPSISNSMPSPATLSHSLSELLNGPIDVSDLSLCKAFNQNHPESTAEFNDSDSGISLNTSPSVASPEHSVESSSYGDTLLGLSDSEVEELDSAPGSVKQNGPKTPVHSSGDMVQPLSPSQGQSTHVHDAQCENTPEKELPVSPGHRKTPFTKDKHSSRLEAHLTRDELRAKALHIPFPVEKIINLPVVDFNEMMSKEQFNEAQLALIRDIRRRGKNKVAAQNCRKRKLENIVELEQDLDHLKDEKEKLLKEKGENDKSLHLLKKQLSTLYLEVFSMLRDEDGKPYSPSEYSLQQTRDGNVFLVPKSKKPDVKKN

Compound | outcome | AC50
COP(=S)(OC)Oc1nc(Cl)c(Cl)cc1Cl | inactive | –
CC(C)C1(C)N=C(c2nc3ccccc3cc2C(=O)O)NC1=O (stereo not given) | inactive | –
CCOP(=S)(OCC)SCn1c(=O)oc2cc(Cl)ccc21 | inactive | –
Oc1ccccc1-c1ccccc1 | inactive | –
CO/C=C(/C(=O)OC)c1ccccc1Oc1cc(Oc2ccccc2C#N)ncn1 | inactive | 77.7 µM (active) and 74.5 µM (active)
CCCCNC(=O)OCC#CI | inactive | –
CCCCNC(=O)n1c(NC(=O)OC)nc2ccccc21 | inactive | –
COC(=O)C=C(C)OP(=O)(OC)OC | inactive | –
CC(C)(C)c1ccc(CSc2cnn(C(C)(C)C)c(=O)c2Cl)cc1 | – | 26.7 µM (active)
Cc1c(F)c(F)c(COC(=O)C2C(/C=C(\Cl)C(F)(F)F)C2(C)C)c(F)c1F (stereo not given) | inactive | –
C=CCC1=C(C)[C@@H](OC(=O)[C@@H]2[C@@H](C=C(C)C)C2(C)C)CC1=O | inactive | –
CCCN(CCC)c1c([N+](=O)[O-])cc(S(N)(=O)=O)cc1[N+](=O)[O-] | inactive | 79.3 µM (active) and 79.5 µM (active)
CC(Oc1ccc(Cl)cc1Cl)C(=O)O (stereo not given) | inactive | –
CN(C)C(=S)SSC(=S)N(C)C | inactive | –
COC(=O)N(OC)c1ccccc1COc1ccn(-c2ccc(Cl)cc2)n1 | – | 18.3 µM (active)
N#Cc1cc(Br)c(O)c(Br)c1 | – | 10.3 µM (active)
CCCC1COC(Cn2cncn2)(c2ccc(Cl)cc2Cl)O1 (stereo not given) | – | 83.6 µM (active)
CNC(=S)S | inactive | –
CS/C(C)=N/OC(=O)N(C)SN(C)C(=O)O/N=C(\C)SC | inactive | –

Compound | outcome | AC50
CNC(=O)ON=CC(C)(C)SC | inactive | –
CON(C)C(=O)Nc1ccc(Cl)c(Cl)c1 | – | 86.9 µM (active)
COc1cnc(OC)n2nc(NS(=O)(=O)c3c(OCC(F)F)cccc3C(F)(F)F)nc12 | inactive | –
CCON=C(CC)C1=C(O)CC(c2c(C)cc(C)cc2C)CC1=O (stereo not given) | inactive | –
CCCCC(CC)COC(=O)c1ccccc1C(=O)OCC(CC)CCCC (stereo not given) | inactive | –
N#Cc1nn(-c2c(Cl)cc(C(F)(F)F)cc2Cl)c(N)c1S(=O)C(F)(F)F (stereo not given) | – | 83 µM (active)
C#CCOS(=O)OC1CCCCC1Oc1ccc(C(C)(C)C)cc1 (stereo not given) | inactive | –
Fc1ccc(Oc2ccnc3cc(Cl)cc(Cl)c23)cc1 | inactive | –
CCNc1nc(Cl)nc(NC(C)C)n1 | inactive | –
CCc1nn(C)c(C(=O)NCc2ccc(C(C)(C)C)cc2)c1Cl | – | 10.6 µM (active)
O=C(O)COc1nc(Cl)c(Cl)cc1Cl | inactive | –
C=CC1(C)OC(=O)N(c2cc(Cl)cc(Cl)c2)C1=O (stereo not given) | inactive | –
COP(N)(=O)SC (stereo not given) | inactive | –
O=C(Nc1ccccc1)Nc1ccnc(Cl)c1 | – | 82.3 µM (active)
COC(=O)C(C)Oc1ccc(Oc2ccc(Cl)cc2Cl)cc1 (stereo not given) | inactive | –
CCOc1cc(Oc2ccc(C(F)(F)F)cc2Cl)ccc1[N+](=O)[O-] | – | 21.9 µM (active)
COC(=O)c1ccccc1C(=O)OC | inactive | –
CC(C)Oc1cc(-n2nc(C(C)(C)C)oc2=O)c(Cl)cc1Cl | inactive | –
CCCCOC(=O)c1ccccc1C(=O)OCCCC | inactive | –

— PubChem BioAssay (EPA / NIEHS)
